Source: PubChem BioAssay AID1851 (National Center for Advancing Translational Sciences (NCATS), 2009)
Where “and” joins values, the source holds several entries; their conditions need not be identical. Equal entries are not always repeated. About 4,000 (25%) of roughly 16,000 compounds were called active. Roughly 26% stayed inconclusive and do not appear here. The list is a sample of the results. Values without a mark were called inactive. The call rests on the fitted dose curve; in most records, active means well fitted curve in the direction sought with a large enough effect; inconclusive means small, poorly fitted or top-dose-only effect, or effect the other way; inactive means no such curve, though single readings can be large or run the other way.

Molecular target: Cytochrome P450 2C9 (Homo sapiens) (UniProt P11712)
Test: Cytochrome panel assay with activity outcomes
Settings: recombinant CYP, pro-luciferin dealkylation, luminescence, p450-cyp2c9; series mostly up to 57.1 µM; activity, negative = inhibition: at the top concentration
On the % scale 0 is the no-effect control and ±100 the full control effect.

Chain of Cytochrome P450 2C9 (Homo sapiens) (P11712 whole entry, looked up): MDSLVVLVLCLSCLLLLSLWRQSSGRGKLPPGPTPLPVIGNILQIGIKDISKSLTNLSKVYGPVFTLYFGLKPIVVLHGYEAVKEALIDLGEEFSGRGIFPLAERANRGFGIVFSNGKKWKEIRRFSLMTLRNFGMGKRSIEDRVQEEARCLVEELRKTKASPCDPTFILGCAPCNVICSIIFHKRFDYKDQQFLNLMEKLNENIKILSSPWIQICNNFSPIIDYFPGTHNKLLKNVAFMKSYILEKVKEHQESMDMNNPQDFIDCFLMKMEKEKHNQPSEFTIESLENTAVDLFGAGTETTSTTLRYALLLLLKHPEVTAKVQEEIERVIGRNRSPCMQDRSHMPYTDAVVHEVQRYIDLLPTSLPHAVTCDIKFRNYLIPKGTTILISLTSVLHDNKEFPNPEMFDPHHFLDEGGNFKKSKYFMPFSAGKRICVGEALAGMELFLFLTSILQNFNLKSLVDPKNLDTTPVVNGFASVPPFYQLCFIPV

Row | Compound | activity, negative = inhibition | AC50
1 | C[C@@H](c1ccccc1)N1C(=O)[C@H]2[C@H]3[C@H](O)[C@H](O)C/C(=N/OCc4ccccc4)[C@@H]3CC[C@@H]2C1=O | -23.4% [at 11.4 µM] | –
2 | O=c1c(O)c(-c2ccc(O)c(O)c2)oc2cc(O)cc(O)c12 | -0.213% | –
3 | COc1ccccc1CNc1nc(-c2cccnc2)nc2ccccc12 | – | 1 µM (active)
4 | CO[C@@H]1COC(=O)[C@@H](CCSC)NC(=O)C/C=C\[C@@H](C)COC(=O)CCC[C@H]1C | -5.5% [at 11.4 µM] | –
5 | CN(C)C(=O)c1ccc(-c2ccc3ncnc(NCc4cccs4)c3c2)cc1 | 8.22% [at 2.29 µM] | –
6 | CCOC(=O)CCN1C(=O)[C@H]2[C@H]3[C@H](O)[C@H](O)C/C(=N/OC/C=C(\C)CCC=C(C)C)[C@@H]3CC[C@@H]2C1=O | 7.78% [at 11.4 µM] | –
7 | CO/N=C\c1ccc(C(=O)N2[C@H](c3ccc(C)cc3)[C@@H](C)CC[C@H]2C(=O)OC)cc1 | – | 2.51 µM (active)
8 | O=C(O)CC(c1cccc2ccccc12)n1cccc1 (stereo not given) | – | 8.91 µM (active)
9 | COc1nc(/C(N)=N/O)nc(N2CCCCC2)n1 | -22.5% | –
10 | CNc1ccnc(-c2ccccc2OC)n1 | -17.5% [at 2.29 µM] | –
11 | COC(=O)[C@@H]1CC[C@H](C)[C@@H](c2ccc(C)cc2)N1C(=O)c1ccc(/C=N\O[C@@H](C)c2cn([C@H](CO)Cc3ccccc3)nn2)cc1 | – | 3.16 µM (active) and 2.51 µM (active)
12 | COc1ccccc1CN1CCC2(CC1)CCN(C(C)=O)CC2 | 8.11% | –
13 | c1c[nH]c(CN2CCOCC2)n1 | -9.4% [at 11.4 µM] | –
14 | CC(=O)O[C@H]1C2=CO[C@H](C)[C@H]3[C@H]4C5=C([C@H](O)[C@H]6O[C@@H]6C5=O)[C@H](O[C@H]4C)[C@@]23C(=O)[C@H]2O[C@@H]21 | 19.9% [at 11.4 µM] | –
15 | O=C(O)c1cccc(C(=O)O)c1S(=O)Cc1ccccc1 (stereo not given) | 7.56% [at 11.4 µM] | –
16 | Cc1ccc(CN(C(=O)c2cc3ccccc3oc2=O)C2CCS(=O)(=O)C2)cc1 (stereo not given) | – | 11.2 µM (active)
17 | O=C(O)[C@H]1[C@H](C(=O)O)[C@H](C(=O)O)C[C@@H]1C(=O)O | 7.74% [at 11.4 µM] | –
18 | Nc1nc(SCC(=O)O)[nH]c(=O)c1N | -6.53% [at 11.4 µM] | –
19 | CCNc1ncc2nc(-c3ccccc3)c(=O)n(CCC#N)c2n1 | 11.2% | –
20 | Cc1cc(C)n2nc(SCN3C(=O)c4ccccc4C3=O)nc2n1 | -0.785% | –

Row | Compound | activity, negative = inhibition | AC50
21 | Cc1n[nH]c(=O)nc1NCc1ccccc1Cl | 22.6% | –
22 | Cc1noc(C)c1-c1cncnc1NCCN1CCOCC1 | -15.1% [at 2.29 µM] | –
23 | Cc1ccc(C(c2ccc(C)o2)c2cccc([N+](=O)[O-])c2O)o1 | – | 1.26 µM (active)
24 | O=C(C/C=N/OCc1ccc(F)cc1Cl)c1cnc(-c2ccccc2)s1 | – | 3.98 µM (active)
25 | CCn1c(SCC(=O)N2CCOCC2)nc2oc3c(Cl)cc(Cl)cc3c(=O)c2c1=O | – | 3.98 µM (active)
26 | Cc1ccccc1-c1nc(NCc2cccnc2)c2ccccc2n1 | 9.82% [at 2.29 µM] | –
27 | COC(=O)C/C=C\[C@@H](C)[C@@H](/C=N\OC[C@@H](O)COCc1ccco1)NS(=O)(=O)c1ccc(C)cc1 | -14.9% [at 11.4 µM] | –
28 | COCC(C)n1c(C)cc(C(=O)CSc2nnc(Nc3ccccc3F)s2)c1C (stereo not given) | – | 11.2 µM (active)
29 | COC(=O)C/C=C\[C@@H](C)[C@@H](/C=N\O[C@@H](C)c1cn([C@H](CO)Cc2ccccc2)nn1)OC | -11.4% [at 11.4 µM] and -9% [at 11.4 µM] | –
30 | COC(=O)[C@@H]1CC[C@H](C)[C@@H](c2ccc(C)cc2)N1C(=O)c1ccc(/C=N\OC[C@@H](O)[C@H]2O[C@H]3OC(C)(C)O[C@H]3[C@@H]2O)cc1 | – | 2.51 µM (active)
31 | Cc1noc(C)c1-c1ccc2ncnc(N3CCOCC3)c2c1 | 7.24% [at 2.29 µM] | –
32 | Cc1c(Cl)cccc1NC(=O)CN1CCC(C(O)(c2ccccc2)c2ccccc2)CC1 | – | 2 µM (active)
33 | CN(C)C(=O)c1ccc(-c2cncnc2-n2ccnc2)cc1 | 12.6% [at 2.29 µM] | –
34 | CN(C)C[C@H]1CCC[C@@H](CN(C)C)C1=O | 1.9% [at 11.4 µM] | –
35 | CC(C(=O)NC1CCCC1)N(C(=O)c1snc(C(N)=O)c1N)c1ccc2c(c1)OCCO2 (stereo not given) | – | 12.6 µM (active)
36 | CN(Cc1ccco1)c1cc(-c2ccccc2Cl)ncn1 | -2.34% [at 2.29 µM] | –
37 | NCCc1nc(-c2nc(C(=O)O)cs2)cs1 | -10.5% [at 11.4 µM] | –
38 | COCC(C)NCc1cccc(C)c1 (stereo not given) | 11.4% | –
39 | COC(=O)[C@H](CCSC)NC(=O)C/C=C\[C@@H](C)[C@@H](CO)OC | -1.66% [at 11.4 µM] | –
40 | COCCNc1nc(-c2c(C)noc2C)nc2ccccc12 | 15% [at 2.29 µM] | –
